Experiments:
Assay in all cases: DAPPL (digital affinity profiling via proximity ligation, sequencing); 10 mM Tris-HCl pH 7.5, 50 mM NaCl, 1 mM DTT, 4% glycerol, room temperature, 30 min; GST-TFs on glutathione beads, 16-mer random dsDNA library, 0.1% formaldehyde crosslink after washing; high values mean tight binding
FEV = biological target: T1, FEV (Homo sapiens, UniProt Q99581 1-238); conditions: protein: recombinant; tags: N-terminal GST; dsDNA, one strand shown
T1 sequence: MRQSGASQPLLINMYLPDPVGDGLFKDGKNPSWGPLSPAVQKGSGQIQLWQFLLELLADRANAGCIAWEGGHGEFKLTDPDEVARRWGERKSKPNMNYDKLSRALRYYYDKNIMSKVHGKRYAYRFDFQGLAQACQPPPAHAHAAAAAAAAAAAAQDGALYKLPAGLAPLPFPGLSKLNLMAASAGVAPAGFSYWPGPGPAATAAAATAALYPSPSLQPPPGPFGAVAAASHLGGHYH
Outline: (§1)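 The binding signal reported is, for every hexamer, its read frequency for a factor over its read frequency for the tag-only sample. Reads came from pools of yeast-expressed, GST-fused human transcription factors on glutathione beads, barcoded with DNA and mixed with that sample, which were incubated with 200 nmole of a random double-stranded 16-mer DNA library in Tris/NaCl/DTT/glycerol buffer at room temperature for 30 min. After washing, the pools were crosslinked with 0.1% formaldehyde, proximity-ligated with BsaI/T4 ligase for 1 h at 37 °C, PCR-amplified and sequenced on an Illumina NextSeq500.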

ETV5 = ETV5 (Homo sapiens, UniProt P41161 1-510); conditions: protein: recombinant; tags: N-terminal GST; dsDNA, one strand shown
Outline: as §1

HSF1 = HSF1 (Homo sapiens, UniProt Q00613 1-529); conditions: protein: recombinant; tags: N-terminal GST; chain copies: 3; dsDNA, one strand shown
Outline: as §1

SPIC = biological target: T2, SPIC (Homo sapiens, UniProt Q8N5J4 1-248); conditions: protein: recombinant; tags: N-terminal GST; dsDNA, one strand shown
T2 sequence: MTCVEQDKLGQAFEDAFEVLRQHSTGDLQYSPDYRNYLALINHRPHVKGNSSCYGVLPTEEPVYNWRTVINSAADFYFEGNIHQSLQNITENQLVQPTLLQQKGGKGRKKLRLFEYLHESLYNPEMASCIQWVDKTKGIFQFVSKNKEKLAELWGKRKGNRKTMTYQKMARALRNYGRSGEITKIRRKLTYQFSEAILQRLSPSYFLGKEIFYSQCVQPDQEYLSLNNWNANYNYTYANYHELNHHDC
Outline: as §1

ELF4 = ELF4 (Homo sapiens, UniProt Q99607 1-663); conditions: protein: recombinant; tags: N-terminal GST; dsDNA, one strand shown
Outline: as §1

ELK4 = biological target: T3, ELK4 (Homo sapiens, UniProt P28324-2 1-405); conditions: protein: recombinant; tags: N-terminal GST; dsDNA, one strand shown
T3 sequence: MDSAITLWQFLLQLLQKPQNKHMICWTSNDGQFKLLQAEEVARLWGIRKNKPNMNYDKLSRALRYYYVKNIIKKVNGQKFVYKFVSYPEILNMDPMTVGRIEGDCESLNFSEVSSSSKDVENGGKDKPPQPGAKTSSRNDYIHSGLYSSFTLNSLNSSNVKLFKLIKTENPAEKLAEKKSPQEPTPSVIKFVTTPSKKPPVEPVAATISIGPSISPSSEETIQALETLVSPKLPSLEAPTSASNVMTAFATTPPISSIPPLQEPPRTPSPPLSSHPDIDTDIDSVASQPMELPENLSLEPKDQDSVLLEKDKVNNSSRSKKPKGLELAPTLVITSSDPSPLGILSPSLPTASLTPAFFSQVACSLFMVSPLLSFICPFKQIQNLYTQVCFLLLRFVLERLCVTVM
Outline: as §1

ETV2 = biological target: T4, ETV2 (Homo sapiens, UniProt O00321 1-342); conditions: protein: recombinant; tags: N-terminal GST; dsDNA, one strand shown
T4 sequence: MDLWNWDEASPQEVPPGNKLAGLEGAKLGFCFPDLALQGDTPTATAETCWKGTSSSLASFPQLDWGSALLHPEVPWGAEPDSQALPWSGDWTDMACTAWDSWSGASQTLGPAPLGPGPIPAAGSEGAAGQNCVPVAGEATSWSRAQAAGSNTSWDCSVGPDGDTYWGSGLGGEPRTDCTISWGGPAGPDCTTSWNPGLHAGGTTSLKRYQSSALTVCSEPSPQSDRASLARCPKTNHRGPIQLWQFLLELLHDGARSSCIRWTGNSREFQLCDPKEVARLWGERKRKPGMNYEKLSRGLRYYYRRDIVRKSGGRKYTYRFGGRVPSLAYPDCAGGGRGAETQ
Outline: as §1

ELF3 = biological target: T5, ELF3 (Homo sapiens, UniProt P78545 1-371); conditions: protein: recombinant; tags: N-terminal GST; dsDNA, one strand shown
T5 sequence: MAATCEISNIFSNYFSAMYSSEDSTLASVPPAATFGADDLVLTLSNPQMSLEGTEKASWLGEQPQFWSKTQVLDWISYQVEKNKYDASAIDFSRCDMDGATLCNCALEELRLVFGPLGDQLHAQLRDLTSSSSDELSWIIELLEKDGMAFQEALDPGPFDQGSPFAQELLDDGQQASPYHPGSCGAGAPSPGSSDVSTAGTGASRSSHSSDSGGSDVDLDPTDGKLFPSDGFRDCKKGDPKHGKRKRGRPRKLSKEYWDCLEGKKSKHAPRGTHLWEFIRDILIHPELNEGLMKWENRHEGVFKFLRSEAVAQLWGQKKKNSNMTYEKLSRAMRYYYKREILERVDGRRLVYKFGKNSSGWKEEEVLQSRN
Outline: as §1

CRX = CRX (Homo sapiens, UniProt O43186 1-299); conditions: protein: recombinant; tags: N-terminal GST; dsDNA, one strand shown
Outline: as §1

ETV1 = ETV1 (Homo sapiens, UniProt P50549 1-477); conditions: protein: recombinant; tags: N-terminal GST; dsDNA, one strand shown
Outline: as §1

ERF = biological target: T6, ERF (Homo sapiens, UniProt P50548 1-548); conditions: protein: recombinant; tags: N-terminal GST; dsDNA, one strand shown
T6 sequence: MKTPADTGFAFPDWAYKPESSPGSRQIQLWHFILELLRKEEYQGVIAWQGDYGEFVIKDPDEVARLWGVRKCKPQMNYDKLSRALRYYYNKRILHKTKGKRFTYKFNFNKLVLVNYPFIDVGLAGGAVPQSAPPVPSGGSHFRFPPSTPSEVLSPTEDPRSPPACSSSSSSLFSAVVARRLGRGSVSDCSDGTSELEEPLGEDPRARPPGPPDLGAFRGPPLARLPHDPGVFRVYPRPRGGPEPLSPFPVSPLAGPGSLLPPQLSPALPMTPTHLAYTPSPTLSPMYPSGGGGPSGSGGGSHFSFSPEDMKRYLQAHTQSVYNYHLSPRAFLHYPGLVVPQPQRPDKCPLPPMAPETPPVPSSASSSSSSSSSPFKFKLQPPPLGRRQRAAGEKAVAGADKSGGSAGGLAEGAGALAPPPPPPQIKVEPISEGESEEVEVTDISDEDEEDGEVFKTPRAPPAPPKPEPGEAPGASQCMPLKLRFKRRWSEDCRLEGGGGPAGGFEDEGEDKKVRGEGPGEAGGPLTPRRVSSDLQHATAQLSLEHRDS
Outline: as §1

ETV3L = biological target: T7, ETV3L (Homo sapiens, UniProt Q6ZN32 1-361); conditions: protein: recombinant; tags: N-terminal GST; dsDNA, one strand shown
T7 sequence: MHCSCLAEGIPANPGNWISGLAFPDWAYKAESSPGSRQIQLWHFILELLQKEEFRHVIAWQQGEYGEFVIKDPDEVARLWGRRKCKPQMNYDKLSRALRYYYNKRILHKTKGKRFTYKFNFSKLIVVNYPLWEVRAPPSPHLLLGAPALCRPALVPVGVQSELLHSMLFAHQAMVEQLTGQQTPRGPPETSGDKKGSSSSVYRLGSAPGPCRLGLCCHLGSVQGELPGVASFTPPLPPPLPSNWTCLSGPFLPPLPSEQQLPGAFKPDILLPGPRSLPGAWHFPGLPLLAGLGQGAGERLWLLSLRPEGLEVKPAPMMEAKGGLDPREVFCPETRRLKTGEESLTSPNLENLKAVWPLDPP
Outline: as §1

ETS2 = biological target: T8, ETS2 (Homo sapiens, UniProt P15036 1-469); conditions: protein: recombinant; tags: N-terminal GST; dsDNA, one strand shown
T8 sequence: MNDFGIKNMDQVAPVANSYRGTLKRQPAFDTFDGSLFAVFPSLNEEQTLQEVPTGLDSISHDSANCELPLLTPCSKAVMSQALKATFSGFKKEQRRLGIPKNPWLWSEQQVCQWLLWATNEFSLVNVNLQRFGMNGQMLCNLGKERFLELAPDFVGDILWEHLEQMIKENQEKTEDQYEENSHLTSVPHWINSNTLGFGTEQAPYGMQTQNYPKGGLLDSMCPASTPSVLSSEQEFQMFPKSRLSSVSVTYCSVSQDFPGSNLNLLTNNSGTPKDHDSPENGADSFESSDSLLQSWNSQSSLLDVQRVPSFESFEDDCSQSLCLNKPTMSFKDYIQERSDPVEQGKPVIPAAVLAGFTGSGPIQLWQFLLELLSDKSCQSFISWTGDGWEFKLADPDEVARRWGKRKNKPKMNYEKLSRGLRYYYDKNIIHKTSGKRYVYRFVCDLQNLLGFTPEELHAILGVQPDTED
Outline: as §1

SPDEF = biological target: T9, SPDEF (Homo sapiens, UniProt O95238 1-335); conditions: protein: recombinant; tags: N-terminal GST; dsDNA, one strand shown
T9 sequence: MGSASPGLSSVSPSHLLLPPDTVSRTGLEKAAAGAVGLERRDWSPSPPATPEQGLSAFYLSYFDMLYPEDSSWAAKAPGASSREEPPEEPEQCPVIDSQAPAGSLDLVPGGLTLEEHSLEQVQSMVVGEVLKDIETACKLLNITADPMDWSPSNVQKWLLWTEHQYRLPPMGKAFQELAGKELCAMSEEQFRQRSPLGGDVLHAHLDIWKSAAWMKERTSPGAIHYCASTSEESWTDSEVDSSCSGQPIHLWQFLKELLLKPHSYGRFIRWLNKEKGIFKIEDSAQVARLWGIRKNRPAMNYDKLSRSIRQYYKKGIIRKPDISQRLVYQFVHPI
Outline: as §1

ETV7 = biological target: T10, ETV7 (Homo sapiens, UniProt Q9Y603 1-341); conditions: protein: recombinant; tags: N-terminal GST; dsDNA, one strand shown
T10 sequence: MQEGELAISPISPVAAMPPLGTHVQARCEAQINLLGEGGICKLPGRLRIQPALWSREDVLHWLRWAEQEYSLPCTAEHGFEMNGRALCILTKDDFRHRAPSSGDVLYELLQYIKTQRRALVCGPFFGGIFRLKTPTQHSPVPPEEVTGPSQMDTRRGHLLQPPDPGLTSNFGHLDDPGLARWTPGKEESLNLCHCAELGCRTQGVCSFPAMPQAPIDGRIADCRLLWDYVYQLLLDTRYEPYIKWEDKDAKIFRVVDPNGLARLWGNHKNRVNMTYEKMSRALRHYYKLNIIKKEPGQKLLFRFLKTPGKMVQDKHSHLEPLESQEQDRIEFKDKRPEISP
Outline: as §1

ELF5 = biological target: T11, ELF5 (Homo sapiens, UniProt Q9UKW6-2 1-255); conditions: protein: recombinant; tags: N-terminal GST; dsDNA, one strand shown
T11 sequence: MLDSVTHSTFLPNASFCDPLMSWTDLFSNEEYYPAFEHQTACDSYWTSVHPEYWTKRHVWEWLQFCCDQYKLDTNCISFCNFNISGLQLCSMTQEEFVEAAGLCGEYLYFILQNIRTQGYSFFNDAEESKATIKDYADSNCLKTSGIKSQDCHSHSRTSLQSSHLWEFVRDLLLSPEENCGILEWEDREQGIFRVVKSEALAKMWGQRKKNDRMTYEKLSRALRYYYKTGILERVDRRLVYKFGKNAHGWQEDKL
Outline: as §1

ETV3 = biological target: T12, ETV3 (Homo sapiens, UniProt P41162-2 1-143); conditions: protein: recombinant; tags: N-terminal GST; dsDNA, one strand shown
T12 sequence: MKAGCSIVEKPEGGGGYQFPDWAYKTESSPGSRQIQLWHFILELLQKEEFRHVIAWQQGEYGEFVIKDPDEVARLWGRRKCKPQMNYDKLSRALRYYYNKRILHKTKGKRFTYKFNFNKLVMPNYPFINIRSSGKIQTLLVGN
Outline: as §1

ETV6 = ETV6 (Homo sapiens, UniProt P41212 1-452); conditions: protein: recombinant; tags: N-terminal GST; dsDNA, one strand shown
Outline: as §1

Chain of ETV5 (P41161 whole entry): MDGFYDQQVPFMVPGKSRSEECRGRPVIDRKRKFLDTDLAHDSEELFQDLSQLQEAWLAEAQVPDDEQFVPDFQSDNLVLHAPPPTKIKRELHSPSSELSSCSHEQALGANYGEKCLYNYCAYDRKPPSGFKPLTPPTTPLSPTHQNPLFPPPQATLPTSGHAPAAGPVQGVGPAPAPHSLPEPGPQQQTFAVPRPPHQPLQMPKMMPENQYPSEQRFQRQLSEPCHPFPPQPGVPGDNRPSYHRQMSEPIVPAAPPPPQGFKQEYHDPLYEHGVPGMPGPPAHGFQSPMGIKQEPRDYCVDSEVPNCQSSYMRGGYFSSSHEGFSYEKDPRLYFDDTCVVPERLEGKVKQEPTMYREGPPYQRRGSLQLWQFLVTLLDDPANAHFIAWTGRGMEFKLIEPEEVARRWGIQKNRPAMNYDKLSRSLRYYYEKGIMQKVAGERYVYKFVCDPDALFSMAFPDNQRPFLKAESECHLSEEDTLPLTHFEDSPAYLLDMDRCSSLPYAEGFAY
Chain of ETV1 (P50549 whole entry): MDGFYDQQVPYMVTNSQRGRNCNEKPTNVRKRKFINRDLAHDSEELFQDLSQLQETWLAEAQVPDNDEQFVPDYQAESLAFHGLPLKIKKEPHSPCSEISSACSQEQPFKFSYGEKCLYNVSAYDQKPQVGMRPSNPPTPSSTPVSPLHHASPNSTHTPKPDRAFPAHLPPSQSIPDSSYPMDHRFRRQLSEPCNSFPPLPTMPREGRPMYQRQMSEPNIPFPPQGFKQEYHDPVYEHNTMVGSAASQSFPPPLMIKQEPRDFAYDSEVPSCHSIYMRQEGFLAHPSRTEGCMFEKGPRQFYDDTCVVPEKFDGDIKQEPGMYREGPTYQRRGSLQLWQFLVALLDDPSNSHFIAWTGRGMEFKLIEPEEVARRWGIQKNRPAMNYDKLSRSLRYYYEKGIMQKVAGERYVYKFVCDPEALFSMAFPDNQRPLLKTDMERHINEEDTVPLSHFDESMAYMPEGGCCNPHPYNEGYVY
Chain of ETV6 (P41212 whole entry): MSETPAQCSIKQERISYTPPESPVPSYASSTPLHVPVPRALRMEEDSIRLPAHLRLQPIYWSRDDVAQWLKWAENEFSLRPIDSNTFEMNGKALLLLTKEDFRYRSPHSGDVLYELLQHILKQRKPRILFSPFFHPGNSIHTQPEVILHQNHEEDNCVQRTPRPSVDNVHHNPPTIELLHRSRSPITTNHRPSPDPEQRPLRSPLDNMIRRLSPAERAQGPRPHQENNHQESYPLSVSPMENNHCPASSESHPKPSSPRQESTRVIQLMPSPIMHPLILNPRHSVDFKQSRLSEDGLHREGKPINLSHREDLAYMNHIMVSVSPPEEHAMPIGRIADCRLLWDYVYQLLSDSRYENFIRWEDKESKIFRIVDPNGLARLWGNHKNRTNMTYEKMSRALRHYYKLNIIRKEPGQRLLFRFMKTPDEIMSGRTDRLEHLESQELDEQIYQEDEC
Chain of HSF1 (Q00613 whole entry): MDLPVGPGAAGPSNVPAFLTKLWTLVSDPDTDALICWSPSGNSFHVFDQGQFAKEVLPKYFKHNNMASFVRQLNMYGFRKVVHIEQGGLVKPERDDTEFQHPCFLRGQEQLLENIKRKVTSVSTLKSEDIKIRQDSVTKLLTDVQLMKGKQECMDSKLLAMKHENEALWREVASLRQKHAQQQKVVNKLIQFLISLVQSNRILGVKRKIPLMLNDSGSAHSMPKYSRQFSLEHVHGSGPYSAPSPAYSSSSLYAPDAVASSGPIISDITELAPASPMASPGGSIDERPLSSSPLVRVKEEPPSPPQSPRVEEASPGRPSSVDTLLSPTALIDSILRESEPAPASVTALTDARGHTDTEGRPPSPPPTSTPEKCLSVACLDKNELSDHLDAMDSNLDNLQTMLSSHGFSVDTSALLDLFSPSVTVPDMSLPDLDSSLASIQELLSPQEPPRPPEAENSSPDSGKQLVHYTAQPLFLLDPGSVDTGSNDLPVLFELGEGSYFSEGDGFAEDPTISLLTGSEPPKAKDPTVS
Chain of ELF4 (Q99607 whole entry): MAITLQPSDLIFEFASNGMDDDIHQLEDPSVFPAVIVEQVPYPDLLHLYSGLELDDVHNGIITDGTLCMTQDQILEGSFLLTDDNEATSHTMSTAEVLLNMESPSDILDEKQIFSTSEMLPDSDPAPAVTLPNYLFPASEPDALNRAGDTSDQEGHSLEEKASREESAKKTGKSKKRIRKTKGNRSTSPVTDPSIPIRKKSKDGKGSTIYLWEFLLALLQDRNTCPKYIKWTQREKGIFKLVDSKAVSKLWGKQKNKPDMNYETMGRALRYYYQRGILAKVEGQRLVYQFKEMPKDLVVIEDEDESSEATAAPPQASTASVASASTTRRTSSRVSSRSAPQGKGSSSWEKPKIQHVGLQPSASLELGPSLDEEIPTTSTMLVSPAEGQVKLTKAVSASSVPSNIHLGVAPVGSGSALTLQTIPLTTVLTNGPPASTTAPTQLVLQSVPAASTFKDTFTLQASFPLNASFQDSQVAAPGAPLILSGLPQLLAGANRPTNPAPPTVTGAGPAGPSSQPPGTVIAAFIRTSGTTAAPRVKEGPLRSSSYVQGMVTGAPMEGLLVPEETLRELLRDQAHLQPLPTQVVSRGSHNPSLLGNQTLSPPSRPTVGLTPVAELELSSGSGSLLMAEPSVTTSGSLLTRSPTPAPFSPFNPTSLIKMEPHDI
Chain of CRX (O43186 whole entry): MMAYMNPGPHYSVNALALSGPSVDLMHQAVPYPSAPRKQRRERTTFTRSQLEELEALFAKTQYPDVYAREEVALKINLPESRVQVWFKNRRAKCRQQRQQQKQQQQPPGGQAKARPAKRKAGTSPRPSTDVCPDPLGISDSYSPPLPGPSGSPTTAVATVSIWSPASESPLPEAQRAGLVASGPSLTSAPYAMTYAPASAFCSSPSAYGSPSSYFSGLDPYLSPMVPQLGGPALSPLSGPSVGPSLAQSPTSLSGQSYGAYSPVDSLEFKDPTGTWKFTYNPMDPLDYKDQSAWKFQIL

TGCTTC
binding signal (FEV): 2.29 fold enrichment (6-mer frequency, TF over GST control) | binding signal (ETV5): 2.1 fold enrichment (6-mer frequency, TF over GST control) | binding signal (HSF1): 1.49 fold enrichment (6-mer frequency, TF over GST control) | binding signal (SPIC): 2.35 fold enrichment (6-mer frequency, TF over GST control) | binding signal (ELF4): 1.98 fold enrichment (6-mer frequency, TF over GST control) | binding signal (ELK4): 2.01 fold enrichment (6-mer frequency, TF over GST control) | binding signal (ETV2): 2.38 fold enrichment (6-mer frequency, TF over GST control) | binding signal (ELF3): 2.25 fold enrichment (6-mer frequency, TF over GST control) | binding signal (CRX): 1.22 fold enrichment (6-mer frequency, TF over GST control) | binding signal (ETV1): 2.19 fold enrichment (6-mer frequency, TF over GST control) | binding signal (ERF): 1.81 fold enrichment (6-mer frequency, TF over GST control) | binding signal (ETV3L): 2.16 fold enrichment (6-mer frequency, TF over GST control) | binding signal (ETS2): 2.06 fold enrichment (6-mer frequency, TF over GST control) | binding signal (SPDEF): 2.39 fold enrichment (6-mer frequency, TF over GST control) | binding signal (ETV7): 2.13 fold enrichment (6-mer frequency, TF over GST control) | binding signal (ELF5): 2.66 fold enrichment (6-mer frequency, TF over GST control) | binding signal (ETV3): 2.21 fold enrichment (6-mer frequency, TF over GST control) | binding signal (ETV6): 2.45 fold enrichment (6-mer frequency, TF over GST control)

Source: PMC7862700, “An all-to-all approach to the identification of sequence-specific readers for epigenetic DNA modifications on cytosine”
